BJeLR lethal – kills HRASV12-expressing BJeLR cells; BJeLR (HRASV12) viability, CellTiter-Glo ATP luminescence, 48 h; inhibition, % (test concentration not listed); 300,000 tested, 0.17% active; AID 1554; in the data active = inhibition above about 50%
PriA SSB inh – inhibitors of Klebsiella pneumoniae PriA binding to SSB C-terminal tail; AlphaScreen SSBct-PriA binding, biotinylated peptide; inhibition, % at 33 µM; 430,000 tested, 0.6% active; AID 1272365; in the data active = inhibition mostly above about 37%, no sharp cut-off; inactive = mostly below about 20%
3CLpro inhibitor – SARS-CoV 3CLpro protease inhibition; recombinant SARS-CoV 3CLpro, quenched FRET peptide cleavage; inhibition, % at 6 µM; 290,000 tested, 0.14% active; AID 1706; in the data active = inhibition above about 12%
PrPC surface inh – cell surface PrPC inhibition, primary TR-FRET screen; TR-FRET read-out; P04156; 370,000 tested, 0.43% active; inhibition, % at 13.8 µM; in the data active = inhibition above about 24%
PrP 5UTR inh – inhibition of PrP 5' UTR reporter expression | 340,000 tested, 0.35% active | inhibition, % (test concentration not listed) | cell-based PrP 5' UTR mRNA reporter, plate reader; in the data active = inhibition above about 52%
Hits are given with their value; - = inactive; . = no result given; + = active, no number. Hits are enriched below; roughly 1.2% of the tested compounds scored in any of these assays.

SMILES	BJeLR lethal	PriA SSB inh	3CLpro inhibitor	PrPC surface inh	PrP 5UTR inh
COc1ccc(C=NNC(=O)CCCOc2ccc(Cl)cc2Cl)cc1	.	-	.	.	.
COc1ccc(-n2c(-c3ccc(F)cc3)cnc2SCC(=O)NCc2ccco2)cc1	-	49.3	-	-	-
O=C1CC(c2ccccc2)=NN1c1ccccc1	.	-	.	-	-
CCc1ccc(NC(=O)CSc2ncc(S(=O)(=O)c3ccc(C)cc3C)c(=O)[nH]2)cc1	.	69	.	.	.
COc1ccc(CCNC(=O)C2(c3cccs3)CCCC2)cc1OC	.	-	.	.	.
CC(C)(C)c1ccc(/C=C(\c2nc3ccccc3[nH]2)S(=O)(=O)c2ccccc2)cc1	-	-	.	.	-
O=C(COc1ccccc1F)N1CCC(Oc2cnccn2)CC1	.	-	.	.	.
Oc1[nH]c2ccccc2c1N=NC(=S)N1CCOCC1	-	59	-	.	.
C[C@@H](c1ccccc1)N1COc2ccc3c(=O)c(-c4ccccc4)coc3c2C1	.	-	.	.	.
COC(=O)/C=C1/SC(=NNC(=O)c2ccccc2C)NC1=O	.	-	.	.	.
CCN1/C(=C\c2ccc3cc(C)ccc3[n+]2CC)Sc2cc(C)c(C)cc21	-	.	-	-	-
O=C(C[n+]1ccccc1)NN=Cc1cc(Br)cc(Br)c1O	.	57	.	.	.
CN(C)S(=O)(=O)c1ccc(C(=O)Nc2nnc(Cc3cccs3)o2)cc1	.	74	.	.	.
Cc1oc(-c2ccccc2)nc1CSc1nc2c(c(=O)[nH]1)CCC2	-	-	-	-	-
Oc1c(CN2CCN(c3ccccc3)CC2)cc(Br)c2cccnc12	77.3	-	-	-	-
Cc1cccc(N/N=C(\C(N)=O)C2=NC(C)(C)Cc3ccccc32)c1	-	.	-	-	-
COc1ccc(OC)c(Nc2nc(-c3sc(C)nc3C)cs2)c1	-	47	-	-	-
Cc1[nH]c(C(=O)O)c(C#N)c1C(=O)c1ccccc1	-	-	-	-	-
Cc1ccc2c(c1)C(=O)C(=O)N2CC1COc2ccccc2O1 (stereo not given)	-	-	-	-	-
Cc1nc(-n2cccc2)sc1C(=O)Nc1nc2c(s1)C(=O)NCCC2	.	+	.	.	.
C=C1C(=O)O[C@H]2C[C@H]1[C@@H](OC(C)=O)C/C(C)=C/CC/C(C)=C\CC[C@]2(C)O	.	-	.	38	-
O=S(=O)(c1ccc(F)cc1)c1snnc1-c1ccccc1	60.9	-	-	-	-
CN(C)c1ccc(C(=O)NCc2ccc3c(c2)OCO3)cc1	-	-	-	-	-
CCOc1ccc(N(CC(=O)NCCc2ccccc2)C(=O)CCC(=O)Nc2cc(C)ccn2)cc1	-	104	-	-	-
Cc1cccc(-n2ncc3c(N(C)Cc4ccccc4)ncnc32)c1	-	104.2	.	-	-
SMILES	BJeLR lethal	PriA SSB inh	3CLpro inhibitor	PrPC surface inh	PrP 5UTR inh
CCOc1ccc(S(=O)(=O)Nc2cc(Sc3nc4ccccc4s3)c(O)c3ccccc23)cc1	.	-	.	.	.
CCCCc1ccc(C2C3=C(CC(C)(C)CC3=O)NC3=C2C(=O)c2ccccc23)cc1 (stereo not given)	-	-	-	-	-
NC(=O)N/N=C1/CCCC1c1ccccn1 (stereo not given)	.	67	.	.	.
Cc1ccsc1C=Nn1c(-c2ccccn2)n[nH]c1=S	.	88	.	.	.
O=C(Cc1csc(Nc2ccc(OC(F)(F)F)cc2)n1)NCc1cccs1	.	-	.	.	.
COc1ccccc1-n1cnc2cc(NS(=O)(=O)c3ccc(Br)cc3)ccc21	-	41	-	-	-
Cc1cnc(C(=O)Nc2nc(-c3ccccn3)cs2)cn1	.	120	.	.	.
COc1ccc(NC(=O)c2csc(Nc3ccc(OC(F)F)cc3)n2)cc1OC	.	+	.	.	.
O=C(c1csc(Nc2ccccc2)n1)N1CCN(Cc2ccc3c(c2)OCO3)CC1	.	+	.	.	.
CCOc1ccc(OCC(=O)N2CCN(c3nccn3-c3ccc(C)cc3)CC2)cc1	.	60	.	.	.
O=C(CSc1ncc(-c2ccccc2)n1-c1ccccc1)NCc1ccco1	-	52.2	-	-	-
CC(C)(C)C(=O)N1CCc2ncncc2C1	.	-	.	.	.
Cc1ccc(C(=O)C2=C(O)C(=O)N(Cc3ccccc3)C2c2cccnc2)o1 (stereo not given)	-	-	-	.	-
Cn1cnnc1SCc1ccc(O)c2ncccc12	.	125	.	.	.
O=S(=O)(Nc1cc(Sc2cccc3cccnc23)c(O)c2ccccc12)c1ccccc1	125	-	-	-	.
COc1ccc(NC(=O)CCSc2nc3sc4c(c3c(=O)n2-c2ccccc2)CCCC4)cc1	.	-	.	.	.
CCN1/C(=C/c2ccc3cc(C)ccc3[n+]2CC)Sc2ccc3sccc3c21	92	-	.	.	-
Cc1cc(C(=O)COC(=O)c2cc(O)c3ccccc3c2O)c(C)n1CC1CCCO1 (stereo not given)	.	-	-	.	-
Cc1nc(C)c(-c2ccc(=O)n(CCNC(=O)c3c(-c4ccccc4Cl)noc3C)n2)s1	.	37.0	.	.	.

Screens from PubChem.
